FBW7 act – human FBW7 E3 ligase activation, primary screen; Q969H0; AlphaScreen FBW7–phospho-cyclin E peptide binding, activator screen; normalized activity (activation), % at 26.1 µM; 650,000 compounds, 0.13% hits; in the data active = normalized activity above about 1.9%;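 also: purified mutant Fbw7 with reduced substrate affinity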
GPR151 activ – activators of human GPR151. Q8TDV0. PathHunter beta-arrestin GPR151 cells, luminescence. activation, % at 11.2 µM. 650,000 compounds, 1% hits. AID 1508602; in the data active = activation above about 4.9%;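 also: 0% = median of compound wells and 100% = cells with positive control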
MITF primary – inhibitors of human MITF; AlphaScreen MITF homodimerization, bead proximity signal; 650,000 compounds, 0.91% hits; inhibition, % at 2.6 µM; in the data active = inhibition above about 50%;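 also: 0% = vehicle wells with protein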
TEAD-YAP inh – TEAD-YAP interaction inhibition. HEK-TIYL cells, TEAD-Gal4/YAP UAS-luciferase luminescence. 640,000 compounds, 1.4% hits. inhibition, % at 9.12 µM; in the data active = inhibition above about 32%;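 also: 0% = median of test compound wells and 100% = reference inhibitor wells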
* marks the source's active call; other numbers are inactive results. A selection: hits, their analogues and other compounds. The true share with any hit is near 3.5%.

SMILES	FBW7 act	GPR151 activ	MITF primary	TEAD-YAP inh
O=C(NC(Cc1ccccc1)C(=O)O)/C(=C\c1cccc([N+](=O)[O-])c1)NC(=O)c1ccccc1 (stereo unspecified)	0.0	0.0	13.3	7.7
C=CCN=c1scc(-c2ccco2)n1/N=C/c1cccs1	-0.5	1.0	22.1	34.2*
CC1CCN(S(=O)(=O)c2ccc(NC(=O)/C=C/c3ccc4c(c3)OCO4)cc2)CC1	0.2	0.0	13.5	43.7*
CCC(C)(C)C(=O)Nc1ccc(S(=O)(=O)N2CCC(C)CC2)cc1	2.2*	-0.8	14.9	11.2
Cn1c(CNC(=O)c2cccs2)nnc1SCC(=O)N1N=C(c2cccs2)CC1c1ccc(F)cc1 (stereo unspecified)	0.2	0.5	6.9	1.8
Nc1ccc(C(=O)Nc2cccc(O)c2)cc1	0.0	-5.2	20.2	58.6*
CCCOc1ccc(C2NC(=O)NC(C)=C2C(=O)OCc2ccc(OC)cc2)cc1 (stereo unspecified)	-0.4	-1.1	-2.0	57.8*
O=C1c2ccc(Oc3ccc([N+](=O)[O-])cc3)cc2C(=O)N1c1cc(Cl)ccc1O	0.0	0.6	-1.6	-11.7
NC(=NCc1ccccc1)c1cccc([N+](=O)[O-])c1	0.2	-0.1	-4.7	5.7
COc1cccc(C2C3=C(NCCN=C3c3ccc(Cl)cc3)C(=O)N2c2ccccc2)c1 (stereo unspecified)	0.0	1.0	6.0	58.2*
COc1ccc(C2=CC(c3cccc(OC)c3)n3ncnc3N2)cc1 (stereo unspecified)	0.1	1.9	1.9	42.6*
COc1ccccc1C1C(C(=O)/C=C/c2ccccc2)=C(O)C(=O)N1CCCCCC(=O)O (stereo unspecified)	0.2	-1.9	5.4	11.1
CC(C)(C)c1ccc(-c2nc3ccccc3c(=O)n2NC(=O)c2cccnc2)cc1	-0.1	1.0	9.9	83.5*
O=C(Nc1cc(-c2ccccc2Oc2cccc(F)c2)ccn1)C1CCOC1 (stereo unspecified)	1.1	2.3	49.6	33.4*
CNC(=O)C12CC3CC(C1)CC(C(=O)NC)(C3)C2	0.5	0.3	6.7	-4.9
Cc1ccc2c(c1)sc1nc(-c3ccccc3)cn12	2.4*	-6.5	-20.2	96.3*
Cc1c(CCNS(=O)(=O)c2ccc(F)cc2)sc2nc(-c3ccc(F)cc3)nn12	0.8	2.1	6.0	37.3*
CC1=CC2=NC(=O)/C(=C\c3cc(C)n(-c4cccc(C)c4)c3C)C(=N)N2O1	0.7	-0.3	18.3	49.8*
NC(=O)c1ccccc1N=Cc1cccc(Cl)c1Cl	0.9	-0.8	4.2	54.3*
COc1ccccc1-c1cc(C(=O)N/N=C/c2cccc(OC)c2O)[nH]n1	-0.1	0.5	33.0	39.8*
Cc1occc1C(=O)N/N=C/c1c(O)ccc2ccccc12	-0.7	0.5	-8.8	46.7*
Cc1cc(NC(=O)CCCc2c[nH]c3ccccc23)no1	0.1	0.6	1.1	1.9
CCN(CC)C(=O)C1CCCN(c2nc(C)cc(Nc3ccc(N4CCOCC4)cc3)n2)C1 (stereo unspecified)	0.1	1.7	16.1	-0.9
Cc1c(Cl)cccc1NC(=O)c1cc(S(=O)(=O)N2CC(C)CC(C)C2)ccc1F (stereo unspecified)	-0.1	0.4	8.6	-4.2
COc1ccc(/C=N/NC(=O)c2ccccc2O)cc1O	-0.1	2.4	-6.6	-20.0
SMILES	FBW7 act	GPR151 activ	MITF primary	TEAD-YAP inh
NS(=O)(=O)c1ccc(NC(=O)c2cc(-c3ccccc3)nc3ccccc23)cc1	1.9*	-1.1	19.4	2.1
CCCCC(=O)Nc1ccc(-c2nc3cccnc3s2)cc1	0.2	-1.5	4.3	7.3
COc1ccc2[nH]c3c(c2c1)CCNC3=O	0.0	1.0	-2.9	45.9*
Cc1cccc(C)c1NC(=O)CCCCCN1C(=O)c2cccc([N+](=O)[O-])c2C1=O	-0.1	0.2	-2.0	-0.3
CCN1/C(=C/c2ccc3cc(OC)ccc3[n+]2CC)Sc2ccc(OC)cc21	-0.6	3.8	30.2	87.5*
CCOc1ccccc1NC(=O)C(C)Oc1ccc(OC)cc1 (stereo unspecified)	0.1	0.0	-2.8	48.4*
Cc1nc2sc3c(NCCN4CCOCC4)ncnc3c2c2c1CCCC2	0.1	-0.5	30.1	-26.1
Oc1ccc(Nc2nccn3c(-c4cccc(F)c4)cnc23)cc1	-0.1	-1.1	-2.2	65.1*
COc1cc(CN2CCN(c3ccc([N+](=O)[O-])cc3)CC2)ccc1O	-0.1	0.2	14.8	-5.7
COc1ccc(S(=O)(=O)N2CCC(C)CC2)cc1OC	0.1	-1.7	12.2	-3.8
c1ccc(NNC2=Nc3ccccc3CCC2)cc1	-0.1	-0.2	2.7	35.7*
Cc1cc(C)c2c(c1)CC(C)(C)C(=O)C2=O	0.0	-0.2	6.2	3.0

Bioassay records from PubChem.
